First the molecules themselves.
B1: PD-1 ITIM pTyr223 peptide variant S220W (peptide)
chain: VFWVDYGELDF
B2: PD-1 ITIM pTyr223 peptide variant V221Y (peptide)
chain: VFSYDYGELDF
B3: PD-1 ITIM pTyr223 peptide variant F219Y (peptide)
chain: VYSVDYGELDF
B4: PD-1 ITIM pTyr223 peptide variant L226Y (peptide)
chain: VFSVDYGEYDF
B5: PD-1 ITIM pTyr223 peptide variant G224D (peptide)
chain: VFSVDYDELDF
B6: PD-1 ITIM pTyr223 peptide variant L226Q (peptide)
chain: VFSVDYGEQDF
B7: PD-1 ITIM pTyr223 peptide variant F228C (peptide)
chain: VFSVDYGELDC
B8: PD-1 ITIM pTyr223 peptide variant F228D (peptide)
chain: VFSVDYGELDD
B9: PD-1 ITIM pTyr223 peptide variant S220Q (peptide)
chain: VFQVDYGELDF
B10: PD-1 ITIM pTyr223 peptide variant D222R (peptide)
chain: VFSVRYGELDF
B11: PD-1 ITIM pTyr223 peptide variant V218Y (peptide)
chain: YFSVDYGELDF
B12: PD-1 ITIM pTyr223 peptide variant L226N (peptide)
chain: VFSVDYGENDF
B13: PD-1 ITIM pTyr223 peptide variant F219N (peptide)
chain: VNSVDYGELDF
B14: PD-1 ITIM pTyr223 peptide variant E225Q (peptide)
chain: VFSVDYGQLDF
B15: PD-1 ITIM pTyr223 peptide variant E225R (peptide)
chain: VFSVDYGRLDF
B16: PD-1 ITIM pTyr223 peptide variant G224K (peptide)
chain: VFSVDYKELDF
B17: PD-1 ITIM pTyr223 peptide variant G224Q (peptide)
chain: VFSVDYQELDF
B18: PD-1 ITIM pTyr223 peptide variant L226H (peptide)
chain: VFSVDYGEHDF
B19: PD-1 ITIM pTyr223 peptide variant S220N (peptide)
chain: VFNVDYGELDF
B20: PD-1 ITIM pTyr223 peptide variant V221K (peptide)
chain: VFSKDYGELDF
B21: PD-1 ITIM pTyr223 peptide variant D227R (peptide)
chain: VFSVDYGELRF
B22: PD-1 ITIM pTyr223 peptide variant E225H (peptide)
chain: VFSVDYGHLDF
B23: PD-1 ITIM pTyr223 peptide variant F228Y (peptide)
chain: VFSVDYGELDY
B24: PD-1 ITIM pTyr223 peptide variant S220E (peptide)
chain: VFEVDYGELDF
B25: PD-1 ITIM pTyr223 peptide variant D222H (peptide)
chain: VFSVHYGELDF
B26: PD-1 ITIM pTyr223 peptide variant D227C (peptide)
chain: VFSVDYGELCF
B27: PD-1 ITIM pTyr223 peptide variant G224E (peptide)
chain: VFSVDYEELDF
B28: PD-1 ITIM pTyr223 peptide variant E225Y (peptide)
chain: VFSVDYGYLDF
B29: PD-1 ITIM pTyr223 peptide variant S220H (peptide)
chain: VFHVDYGELDF
B30: PD-1 ITIM pTyr223 peptide variant S220D (peptide)
chain: VFDVDYGELDF
B31: PD-1 ITIM pTyr223 peptide variant L226E (peptide)
chain: VFSVDYGEEDF
B32: PD-1 ITIM pTyr223 peptide variant V221R (peptide)
chain: VFSRDYGELDF
B33: PD-1 ITIM pTyr223 peptide variant V218N (peptide)
chain: NFSVDYGELDF
B34: PD-1 ITIM pTyr223 peptide variant V218E (peptide)
chain: EFSVDYGELDF
B35: PD-1 ITIM pTyr223 peptide variant L226K (peptide)
chain: VFSVDYGEKDF
B36: PD-1 ITIM pTyr223 peptide variant D222Y (peptide)
chain: VFSVYYGELDF
B37: PD-1 ITIM pTyr223 peptide variant V221D (peptide)
chain: VFSDDYGELDF
B38: PD-1 ITIM pTyr223 peptide variant V221E (peptide)
chain: VFSEDYGELDF
B39: PD-1 ITIM pTyr223 peptide variant F219R (peptide)
chain: VRSVDYGELDF
B40: PD-1 ITIM pTyr223 peptide variant V218Q (peptide)
chain: QFSVDYGELDF
B41: PD-1 ITIM pTyr223 peptide variant G224N (peptide)
chain: VFSVDYNELDF
B42: PD-1 ITIM pTyr223 peptide variant E225D (peptide)
chain: VFSVDYGDLDF
B43: PD-1 ITIM pTyr223 peptide variant F228Q (peptide)
chain: VFSVDYGELDQ
B44: PD-1 ITIM pTyr223 peptide variant D227H (peptide)
chain: VFSVDYGELHF
B45: PD-1 ITIM pTyr223 peptide variant F219W (peptide)
chain: VWSVDYGELDF
B46: PD-1 ITIM pTyr223 peptide variant F219H (peptide)
chain: VHSVDYGELDF
B47: PD-1 ITIM pTyr223 peptide variant F228H (peptide)
chain: VFSVDYGELDH
B48: PD-1 ITIM pTyr223 peptide variant V221H (peptide)
chain: VFSHDYGELDF
B49: PD-1 ITIM pTyr223 peptide variant E225K (peptide)
chain: VFSVDYGKLDF
B50: PD-1 ITIM pTyr223 peptide variant V218K (peptide)
chain: KFSVDYGELDF
B51: PD-1 ITIM pTyr223 peptide variant V221N (peptide)
chain: VFSNDYGELDF
B52: PD-1 ITIM pTyr223 peptide variant G224C (peptide)
chain: VFSVDYCELDF
B53: PD-1 ITIM pTyr223 peptide variant G224Y (peptide)
chain: VFSVDYYELDF
B54: PD-1 ITIM pTyr223 peptide variant D227Q (peptide)
chain: VFSVDYGELQF
B55: PD-1 ITIM pTyr223 peptide variant F228E (peptide)
chain: VFSVDYGELDE
B56: PD-1 ITIM pTyr223 peptide variant S220R (peptide)
chain: VFRVDYGELDF
B57: PD-1 ITIM pTyr223 peptide variant D222W (peptide)
chain: VFSVWYGELDF
B58: PD-1 ITIM pTyr223 peptide variant F228N (peptide)
chain: VFSVDYGELDN
B59: PD-1 ITIM pTyr223 peptide variant E225C (peptide)
chain: VFSVDYGCLDF
B60: PD-1 ITIM pTyr223 peptide variant F228R (peptide)
chain: VFSVDYGELDR

In the test the target is SHP2 N-SH2 domain T42A. The experiment in a line: log2 enrichment relative to wild-type ITIM peptide; higher = stronger binding.
As to B1, the log2 enrichment was -0.544.

With B2, the log2 enrichment is 0.57.

B3 came in with a log2 enrichment of 0.45.

Take B4: the log2 enrichment was -1.46.

In turn, B5 gave a log2 enrichment of -0.746.

In turn, B6 had a log2 enrichment of -1.5.

Molecule B7 showed a log2 enrichment of -1.54.

The molecule B8 displayed a log2 enrichment of -1.56.

For the molecule B9, the log2 enrichment was -0.0797.

For the molecule B10, the log2 enrichment worked out at 2.89.

The molecule B11 had a log2 enrichment of -0.0716.

Molecule B12 registered a log2 enrichment of -1.33.

B13 came in with a log2 enrichment of 0.243.

For the molecule B14, the log2 enrichment worked out at 0.0512.

B15 came in with a log2 enrichment of -0.382.

Turning to B16, the log2 enrichment came to 2.48.

Take B17: the log2 enrichment is -0.168.

Turning to B18, the log2 enrichment was -1.46.

Molecule B19 displayed a log2 enrichment of -0.0661.

In the case of B20, the log2 enrichment was -1.

For B21, the log2 enrichment was -0.941.

In the case of B22, the log2 enrichment was -0.301.

Take B23: the log2 enrichment is -1.37.

For the molecule B24, the log2 enrichment was -0.481.

As for B25, the log2 enrichment was determined as 1.68.

B26 had a log2 enrichment of -0.854.

B27 yielded a log2 enrichment of -0.506.

Turning to B28, the log2 enrichment was -0.767.

B29 gave a log2 enrichment of 0.0672.

With B30, the log2 enrichment was -0.682.

B31 registered a log2 enrichment of -1.51.

In turn, B32 yielded a log2 enrichment of -1.04.

B33 returned a log2 enrichment of 0.14.

B34 showed a log2 enrichment of -0.155.

Take B35: the log2 enrichment was -1.37.

Turning to B36, the log2 enrichment came out at 0.0176.

The molecule B37 came in with a log2 enrichment of -1.38.

Molecule B38 returned a log2 enrichment of -1.41.

B39 returned a log2 enrichment of 1.24.

As to B40, the log2 enrichment turned out to be 0.0173.

Regarding B41, the log2 enrichment was -0.336.

B42 came in with a log2 enrichment of -0.183.

In turn, B43 had a log2 enrichment of -1.43.

Consider B44, for which the log2 enrichment was -0.826.

The molecule B45 returned a log2 enrichment of -0.244.

As for B46, the log2 enrichment worked out at 0.536.

In turn, B47 had a log2 enrichment of -1.32.

Regarding B48, the log2 enrichment is -1.23.

Turning to B49, the log2 enrichment turned out to be 0.303.

Turning to B50, the log2 enrichment came out at 0.439.

Turning to B51, the log2 enrichment was -1.45.

B52 displayed a log2 enrichment of -0.184.

B53 gave a log2 enrichment of -0.792.

As to B54, the log2 enrichment is -0.79.

In turn, B55 came in with a log2 enrichment of -1.51.

B56: the log2 enrichment amounted to 1.22.

Regarding B57, the log2 enrichment was -0.569.

As to B58, the log2 enrichment is -1.38.

The molecule B59 came in with a log2 enrichment of -0.897.

In the case of B60, the log2 enrichment was -1.52.
